Assays:
Test in all cases: thermal shift delta Tm vs DMSO control; higher = stronger stabilization (binding)
Conditions in all cases: 12.5 µM; protein concentration 2 µM
LOC_OS01G01410-cb001 = test system: LOC_OS01G01410-cb001
Outline: (§1)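 Purified, E. coli-expressed rice kinase domain constructs were tested by differential scanning fluorimetry in 96-well plates: 19.5 μl of 2 μM kinase in 100 mM potassium phosphate pH 7.5, 150 mM NaCl, 10% glycerol, 5 × SYPRO Orange, plus compound in DMSO. Fluorescence was read from 25°C to 95°C at 0.05°C/s. Melting temperatures came from Boltzmann fits, and the shift is the triplicate mean relative to protein with DMSO alone.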

LOC_OS01G02750-cb003 = test system: LOC_OS01G02750-cb003
Outline: as §1

LOC_OS01G10900-cb004 = test system: LOC_OS01G10900-cb004
Outline: as §1

LOC_OS01G13800-cb001 = test system: LOC_OS01G13800-cb001
Outline: as §1

LOC_OS01G14860-cb001 = test system: LOC_OS01G14860-cb001
Outline: as §1

LOC_OS01G21960-cb002 = test system: LOC_OS01G21960-cb002
Outline: as §1

LOC_OS01G39600-cb002 = test system: LOC_OS01G39600-cb002
Outline: as §1

LOC_OS01G48390-cb002 = test system: LOC_OS01G48390-cb002
Outline: as §1

LOC_OS01G51400-cb002 = test system: LOC_OS01G51400-cb002
Outline: as §1

LOC_OS01G52050-cb004 = test system: T1, LOC_OS01G52050-cb004
T1 sequence (whole entry): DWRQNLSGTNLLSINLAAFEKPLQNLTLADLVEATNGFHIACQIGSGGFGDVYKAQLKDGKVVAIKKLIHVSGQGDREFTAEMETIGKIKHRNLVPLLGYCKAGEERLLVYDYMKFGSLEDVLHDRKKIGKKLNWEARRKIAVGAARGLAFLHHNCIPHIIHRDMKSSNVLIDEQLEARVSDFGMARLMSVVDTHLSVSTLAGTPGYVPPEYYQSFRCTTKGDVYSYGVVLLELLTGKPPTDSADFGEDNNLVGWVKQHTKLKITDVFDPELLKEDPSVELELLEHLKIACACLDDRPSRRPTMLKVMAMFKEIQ
Outline: as §1

LOC_OS01G57100-cb003 = test system: LOC_OS01G57100-cb003
Outline: as §1

LOC_OS01G60330-cb001 = test system: LOC_OS01G60330-cb001
Outline: as §1

LOC_OS01G60700-cb002 = test system: LOC_OS01G60700-cb002
Outline: as §1

LOC_OS01G63280-cb003 = test system: LOC_OS01G63280-cb003
Outline: as §1

LOC_OS01G67340-cb003 = test system: LOC_OS01G67340-cb003
Outline: as §1

LOC_OS01G70970-cb002 = test system: LOC_OS01G70970-cb002
Outline: as §1

LOC_OS02G07810-cb001 = test system: LOC_OS02G07810-cb001
Outline: as §1

LOC_OS02G08530-cb003 = test system: LOC_OS02G08530-cb003
Outline: as §1

LOC_OS02G14120-cb001 = test system: LOC_OS02G14120-cb001
Outline: as §1

LOC_OS02G17970-cb001 = test system: LOC_OS02G17970-cb001
Outline: as §1

Row | Compound | thermal shift delta Tm (LOC_OS01G01410-cb001) [°C] | thermal shift delta Tm (LOC_OS01G02750-cb003) [°C] | thermal shift delta Tm (LOC_OS01G10900-cb004) [°C] | thermal shift delta Tm (LOC_OS01G13800-cb001) [°C] | thermal shift delta Tm (LOC_OS01G14860-cb001) [°C] | thermal shift delta Tm (LOC_OS01G21960-cb002) [°C] | thermal shift delta Tm (LOC_OS01G39600-cb002) [°C] | thermal shift delta Tm (LOC_OS01G48390-cb002) [°C] | thermal shift delta Tm (LOC_OS01G51400-cb002) [°C] | thermal shift delta Tm (LOC_OS01G52050-cb004) [°C] | thermal shift delta Tm (LOC_OS01G57100-cb003) [°C] | thermal shift delta Tm (LOC_OS01G60330-cb001) [°C] | thermal shift delta Tm (LOC_OS01G60700-cb002) [°C] | thermal shift delta Tm (LOC_OS01G63280-cb003) [°C] | thermal shift delta Tm (LOC_OS01G67340-cb003) [°C] | thermal shift delta Tm (LOC_OS01G70970-cb002) [°C] | thermal shift delta Tm (LOC_OS02G07810-cb001) [°C] | thermal shift delta Tm (LOC_OS02G08530-cb003) [°C] | thermal shift delta Tm (LOC_OS02G14120-cb001) [°C] | thermal shift delta Tm (LOC_OS02G17970-cb001) [°C]
1 | O=C(NCCCNc1nc(Nc2cccc(NC(=O)N3CCCC3)c2)ncc1I)c1cccs1 | 4.61 | 2.64 | 1.85 | -0.09 | 5.77 | 3.44 | 8.52 | 2.91 | 1.38 | 10.7 | 1.91 | 11.8 | 0.35 | 0.47 | 2.07 | 8.4 | 1.11 | 2.77 | 9.13 | 0.49
2 | CCn1c(=O)c(-c2cc[nH]n2)cc2c(C)nc(N)nc21 | 0.43 | 1.06 | 0.44 | 0.27 | 0.44 | 0.65 | 0.24 | 0.13 | -0.16 | 0.21 | -0.09 | 0.91 | 0.72 | 0.14 | 0.34 | 0.36 | 0 | 0.79 | 0.62 | 0.52
3 | Nc1nccc(Oc2ccc3c(C(=O)Nc4cccc(C(F)(F)F)c4)cccc3c2)n1 | 0.89 | 1.42 | 0.88 | 1.39 | 3.82 | 1.43 | 0.93 | 1.13 | 0.12 | 1.04 | 1.31 | 1.99 | 0.86 | 7.54 | 0.91 | 0.71 | 0.76 | 0.59 | 1.14 | 1.47
4 | Cn1cc(-c2ccc(F)c(C(F)(F)F)c2)nc1C1CCN(c2ncnc3[nH]ncc23)CC1 | 0.43 | 0.52 | 0.51 | 0.16 | 1.8 | 0.54 | 0.71 | 0.47 | -0.2 | 0.39 | 0.5 | 1.11 | 0.96 | -0.11 | 0.07 | 0.57 | 0.34 | 0.53 | 0.5 | 0.85
5 | Cc1cc2c(F)c(Oc3ncnn4cc(OC[C@@H](C)O)c(C)c34)ccc2[nH]1 | 1.69 | 0.24 | 0.93 | 0.42 | 0.41 | 0.22 | 0.2 | 0.6 | 0 | 0.2 | 0.81 | 1.36 | 0.76 | 1.5 | -0.11 | 0.52 | 0.7 | 1.17 | 1.77 | 0.7
6 | Cc1ncc(CCCN(C)C)cc1Nc1ncc2c(n1)-c1ccc(C(F)(F)F)cc1NC(=S)C2 | 0.62 | 1.24 | -0.4 | 0.18 | 0.59 | 0.78 | -0.18 | 1.07 | 0.38 | 1.48 | 1.69 | 0.92 | 1.39 | 0.8 | 0.49 | 0.65 | 0.56 | 1.89 | 0.46 | 1.61
7 | CC(C)S(=O)(=O)c1ccc2nccc(Nc3ccc4scnc4c3)c2c1 | 0.88 | 1.53 | 0.44 | 0.78 | 0.59 | 0.58 | 0.91 | 2.39 | 0.31 | 3.11 | 1.27 | 0.31 | 0.69 | 0.17 | 0.82 | 0.33 | -0.59 | 1.18 | 1.58 | 1.42
8 | Cn1cc(-c2ccc3nnc(C(F)(F)c4ccc5ncccc5c4)n3n2)cn1 | 1.27 | -0.24 | 5.11 | 0.46 | 0.28 | 1.41 | 1.09 | 0.82 | 0.35 | 1.02 | 1.42 | 1.1 | 1.32 | 0.31 | -0.37 | 0.13 | 0.91 | 1.21 | 2.28 | 0.51
9 | CN1CCN(CCOc2cc(OC3CCOCC3)c3c(Nc4c(Cl)ccc5c4OCO5)ncnc3c2)CC1 [Saracatinib (AZD0530)] | 0.88 | 0.03 | 0.58 | 0.11 | 0.28 | 0.14 | -0.05 | 0.23 | 0.26 | 1.72 | 0.72 | 1.51 | 1.11 | 0.03 | 0.29 | 0.9 | 0.55 | 1.2 | 8.8 | 0
10 | C[C@@H](Oc1cc(-c2cnn(C3CCNCC3)c2)cnc1N)c1c(Cl)ccc(F)c1Cl | 2.96 | 1.71 | 1.58 | -0.59 | 0.41 | -0.27 | 0.93 | 5.62 | 0.05 | 4.57 | 2.74 | 1.69 | 0.88 | 0.44 | 1.69 | 1.7 | 0.08 | 0.54 | 10.6 | 0.54
11 | CC(C)(C#N)c1ccc(N2C(=O)OCc3cnc4ccc(-c5cnc6ccccc6c5)cc4c32)cc1 | 0.56 | 1.19 | 0.21 | 0.42 | 0.26 | 0.66 | 0.12 | 0.59 | 0.65 | 0.6 | 1.9 | 0.57 | 1.49 | 0.63 | 0.63 | 0.56 | 0.18 | 0.94 | 1.27 | 0.63
12 | COc1cc2ncnc(Sc3nnc(C)s3)c2cc1OC | 1.2 | 0.37 | 0.57 | -0.34 | 0.11 | 0.06 | -0.24 | 2.02 | 0.02 | 0.91 | 0.73 | 0.26 | 0.74 | -0.21 | 0.41 | -0.08 | -0.06 | 0.96 | 2.55 | -0.07

— the supplement of paper PMC9694430
